Assay [1] in a line: qHTS assay to identify small molecule antagonists of the thyroid receptor (TR) signaling pathway (AID 743065). Also: series mostly up to about 70 µM; nearly all actives have a fitted effect of over 55% in size. In outline: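 GH3.TRE-Luc rat pituitary cells carrying two TR response elements driving luciferase were plated for 4 h, given compound plus 1 nM T3 (final), and incubated 23.5 h at 37 C. ONE-Glo luminescence measured reporter inhibition; CellTiter-Fluor fluorescence tracked cytotoxicity.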
(In general: Quantitative high-throughput screening tests each substance at several concentrations.)

For assay [2], the system named is thyroid hormone receptor (rat, GH3 cells). Description: qHTS assay to identify small molecule agonists of the thyroid receptor (TR) signaling pathway (AID 743066; calls by dose curve).
Assay [3] concerns the target Estrogen receptor (Homo sapiens) (UniProt P03372). Description: qHTS assay to identify small molecule antagonists of the estrogen receptor alpha (ER-alpha) signaling pathway (AID 743069; active = well fitted curve in the direction sought with a large enough effect in the signal ratio in the repeat runs, not every such curve was filed as active; inconclusive = weak or mixed curves, or effect the other way; inactive = no such curve, though single readings can be large or run the other way; the % refers to the signal ratio; also: potency is read from the fitted curve at half-maximal effect). A digest of the protocol: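 A 17beta-estradiol challenge was applied right after compound transfer to ER-alpha-UAS-bla HEK293 cells previously kept in charcoal-stripped serum. Plates stood 18 hr at 37C and 5% CO2; fluorescence was read following 2 hr FRET substrate loading at room temperature.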

A short description of assay [4]: qHTS assay to identify small molecule antagonists of the estrogen receptor alpha (ER-alpha) signaling pathway - cell viability counter screen (AID 743074; calls by dose curve;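 also: HEK293 cells carrying ER-alpha-UAS-bla reporter stimulated with 17beta-estradiol; nearly all actives have a fitted effect of over 45% in size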).
The target in assay [5] is Estrogen receptor (Homo sapiens) (UniProt P03372). Description: qHTS assay to identify small molecule agonists of the estrogen receptor alpha (ER-alpha) signaling pathway (AID 743075; calls by dose curve;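 also: HEK293 GripTite cells with ER-alpha and UAS-driven beta-lactamase reporter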; also: potency is read from the fitted curve at half-maximal effect).
Assay [6] shares this target. Description: qHTS assay to identify small molecule agonists of the estrogen receptor alpha (ER-alpha) signaling pathway using the BG1 cell line (AID 743079). Also: nearly all actives have a fitted effect of over 20% in size. Also: potency is read from the fitted curve at half-maximal effect.
Assay [7] is described as follows: qHTS assay to identify small molecule antagonists of the estrogen receptor alpha (ER-alpha) signaling pathway using the BG1 cell line (AID 743080; calls by dose curve;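 also: BG1 cells stimulated with 17beta-estradiol alongside compound; series mostly up to about 70 µM; nearly all actives have a fitted effect of over 25% in size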). In outline:
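Endogenous full-length ER-alpha in BG1-Luc-4E2 cells drives a stably integrated 4×ERE luciferase gene; compounds were tested against 17beta-estradiol over 21.5 h, with luminescence and multiplexed viability fluorescence recorded.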

Assay [8] is described as follows: qHTS assay to identify small molecule antagonists of the estrogen receptor alpha (ER-alpha) signaling pathway using the BG1 cell line - cell viability counter screen (AID 743081).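 Also: compound given together with 17beta-estradiol as the ER stimulus; series mostly up to about 70 µM; nearly all actives have a fitted effect of over 45% in size.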
Another assay deals with Aromatase (Homo sapiens) (UniProt P11511). Description: qHTS assay to identify aromatase inhibitors (AID 743083). Also: series mostly up to about 70 µM; nearly all actives have a fitted effect of over 55% in size.
The nature of assay [9]: qHTS assay to identify aromatase inhibitors - cell viability counter screen (AID 743084).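 Also: cells stimulated with testosterone during compound exposure; nearly all actives have a fitted effect of over 55% in size.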
In assay [10] the target is Aryl hydrocarbon receptor (Homo sapiens) (UniProt P35869). The experiment in a line: qHTS assay to identify small molecule that activate the aryl hydrocarbon receptor (AhR) signaling pathway (AID 743085).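 Also: HG2L7.5c1 human HepG2 liver cells with stably integrated DRE-driven firefly reporter; series mostly up to about 70 µM; nearly all actives have a fitted effect of over 15% in size.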 In outline:
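Compounds were tested in HepG2 hepatocellular carcinoma cells harbouring a stably integrated luciferase gene under control of 20 DREs. Increased reporter signal after 24 h treatment at 37C was taken as AhR activation.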

The target in assay [11] is Peroxisome proliferator-activated receptor gamma (Homo sapiens) (UniProt P37231). Description: qHTS assay to identify small molecule agonists of the peroxisome proliferator-activated receptor gamma (PPARg) signaling pathway (AID 743094; active = well fitted activation curve with a large enough effect in the signal ratio in the repeat runs, not every such curve was filed as active; inconclusive = weak or mixed curves, or effect the other way; inactive = no such curve, though single readings can be large or run the other way; the % refers to the signal ratio). In outline: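 Agonism was assessed in a beta-lactamase reporter system, HEK293H cells with a stably integrated UAS-bla construct under PPARg control; the 17 h treatment at 37C preceded a 1 h room-temperature FRET substrate read.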

For assay [12] the target is unchanged. Description: qHTS assay to identify small molecule antagonists of the peroxisome proliferator-activated receptor gamma (PPARg) signaling pathway (AID 743191; calls by dose curve; also: series mostly up to about 63 µM; nearly all actives have a fitted effect of over 30% in size). In outline: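 GeneBLAzer PPARg UAS-bla HEK293H cells carrying a UAS-driven beta-lactamase reporter were plated at 3000 cells/well, preincubated 5 h at 37C, then given compound for 17 h at 37C; LiveBLAzer B/G FRET substrate was read after 1 h at room temperature.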

Assay [13] can be described thus: qHTS assay to identify small molecule antagonists of the peroxisome proliferator-activated receptor gamma (PPARg) signaling pathway - cell viability counter screen (AID 743194). Also: nearly all actives have a fitted effect of over 55% in size. A digest of the protocol: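 PPARg-UAS-bla HEK293H cells were plated, rested 5 h at 37 C, then treated with compounds plus rosiglitazone (50 nM final) for 17 h at 37 C; viability was then read by CellTiter-Glo luminescence after 30 min at room temperature.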

Assay [14] in a line: qHTS assay for small molecule agonists of the antioxidant response element (ARE) signaling pathway (AID 743202; active = well fitted activation curve with a large enough effect in the signal ratio in the repeat runs, not every such curve was filed as active; inconclusive = weak or mixed curves, or effect the other way; inactive = no such curve, though single readings can be large or run the other way; the % refers to the signal ratio; also: potency is read from the fitted curve at half-maximal effect). A digest of the protocol:
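Following a 16 h, 37 C exposure of reporter HepG2 cells (ARE-driven beta-lactamase, 2,000 cells/well) to compounds, FRET substrate was applied for 2 h at room temperature and fluorescence intensity recorded.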

Assay [15] can be described thus: qHTS assay for small molecule agonists of the antioxidant response element (ARE) signaling pathway - cell viability counter screen (AID 743203; calls by dose curve; also: nearly all actives have a fitted effect of over 55% in size). A digest of the protocol: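 ATP content via CellTiter-Glo luminescence served as the viability measure. Cells: ARE-bla HepG2, 2,000 per well. Exposure: 16 hrs, 37C/5% CO2.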
Assay [16] can be described thus: qHTS assay for small molecule activators of the heat shock response signaling pathway - cell viability counter screen (AID 743209). Also: nearly all actives have a fitted effect of over 50% in size. In outline: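 Compounds dissolved in DMSO were added to overnight-plated HSE-bla HeLa cells and left 5 h at 37 C. Cell viability was quantified by luminescence using CellTiter-Glo.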
Assay [17] can be described thus: qHTS assay for small molecule activators of the heat shock response signaling pathway (AID 743210; active = well fitted activation curve with a large enough effect in the signal ratio in the repeat runs, with a control signal flat, not every such curve was filed as active; inconclusive = weak or mixed curves; the % refers to the signal ratio; also: series mostly up to about 63 µM). In outline:
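Heat shock element–beta-lactamase HeLa reporter cells; qHTS with compounds for 5 h at 37 C; detection by FRET substrate fluorescence after 2.5 h at RT.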

The nature of assay [18]: qHTS assay to identify small molecule antagonists of the thyroid receptor (TR) signaling pathway - cell viability counter screen (AID 743064). Also: nearly all actives have a fitted effect of over 50% in size. Also: potency is read from the fitted curve at half-maximal effect. In outline: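 Rat GH3 pituitary tumor cells stably expressing two TR response elements driving luciferase were plated, rested 4 h, then dosed with library compounds and T3 (1 nM final). After 23.5 h at 37 °C, CellTiter-Fluor was added for 30 min and fluorescence recorded.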

A short description of assay [19]: qHTS assay to identify small molecule that activate the aryl hydrocarbon receptor (AhR) signaling pathway - cell viability counter screen (AID 743086).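 Also: HepG2 liver cells carrying the AhR DRE luciferase reporter; series mostly up to about 70 µM; nearly all actives have a fitted effect of over 45% in size.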 In outline: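 HepG2-AhR-luc (HG2L7.5c1) cells, 4000/well, were preincubated 5 h at 37C, exposed to compound in qHTS format for 24 hr at 37C, then given CellTiter-Fluor for 30 min; viability was read as fluorescence in the reporter wells.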

Values joined by “and” are separate entries in the source; they are usually repeats but may differ in a detail not shown here. Equal entries are not always repeated. Some compounds were tested as several samples or in several runs, with calls that do not always agree. Active and inactive are the calls of the source. Unless noted, calls follow the shape of the dose curve; as a rule, active = well fitted curve in the direction sought with a large enough effect in the repeat runs; inconclusive = weak or mixed curves; inactive = no such curve, though single readings can be large; an effect the other way counts as inactive or inconclusive.

Sequence of Peroxisome proliferator-activated receptor gamma (Homo sapiens) (P37231 whole entry, looked up): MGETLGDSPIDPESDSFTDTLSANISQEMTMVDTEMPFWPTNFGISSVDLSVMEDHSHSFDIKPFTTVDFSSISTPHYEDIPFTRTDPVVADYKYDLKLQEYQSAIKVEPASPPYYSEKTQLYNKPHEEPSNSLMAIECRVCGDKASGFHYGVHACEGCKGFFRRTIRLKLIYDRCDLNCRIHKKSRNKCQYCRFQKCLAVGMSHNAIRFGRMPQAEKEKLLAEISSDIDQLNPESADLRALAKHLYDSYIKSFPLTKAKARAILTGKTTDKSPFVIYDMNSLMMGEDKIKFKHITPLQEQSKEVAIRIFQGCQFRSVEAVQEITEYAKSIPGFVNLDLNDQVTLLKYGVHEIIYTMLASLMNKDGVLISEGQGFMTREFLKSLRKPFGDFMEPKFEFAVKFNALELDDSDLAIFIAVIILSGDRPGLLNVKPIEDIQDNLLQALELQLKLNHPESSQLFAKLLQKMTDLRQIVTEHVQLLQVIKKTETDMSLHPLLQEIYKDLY
Sequence of Aromatase (Homo sapiens) (P11511 whole entry, looked up): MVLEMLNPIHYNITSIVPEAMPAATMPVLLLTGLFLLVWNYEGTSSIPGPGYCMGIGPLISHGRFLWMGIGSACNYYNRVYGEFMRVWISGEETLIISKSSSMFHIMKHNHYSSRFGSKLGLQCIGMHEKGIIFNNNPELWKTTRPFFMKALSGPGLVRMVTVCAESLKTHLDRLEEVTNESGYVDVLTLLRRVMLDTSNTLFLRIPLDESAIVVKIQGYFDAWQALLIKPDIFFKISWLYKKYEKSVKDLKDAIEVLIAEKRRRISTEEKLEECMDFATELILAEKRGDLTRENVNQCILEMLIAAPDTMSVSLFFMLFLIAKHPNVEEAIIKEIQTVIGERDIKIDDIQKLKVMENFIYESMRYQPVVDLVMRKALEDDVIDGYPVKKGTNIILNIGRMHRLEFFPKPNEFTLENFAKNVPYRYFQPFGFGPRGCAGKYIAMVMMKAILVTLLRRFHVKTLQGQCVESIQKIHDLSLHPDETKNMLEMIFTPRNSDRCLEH
Sequence of Aryl hydrocarbon receptor (Homo sapiens) (P35869 whole entry, looked up): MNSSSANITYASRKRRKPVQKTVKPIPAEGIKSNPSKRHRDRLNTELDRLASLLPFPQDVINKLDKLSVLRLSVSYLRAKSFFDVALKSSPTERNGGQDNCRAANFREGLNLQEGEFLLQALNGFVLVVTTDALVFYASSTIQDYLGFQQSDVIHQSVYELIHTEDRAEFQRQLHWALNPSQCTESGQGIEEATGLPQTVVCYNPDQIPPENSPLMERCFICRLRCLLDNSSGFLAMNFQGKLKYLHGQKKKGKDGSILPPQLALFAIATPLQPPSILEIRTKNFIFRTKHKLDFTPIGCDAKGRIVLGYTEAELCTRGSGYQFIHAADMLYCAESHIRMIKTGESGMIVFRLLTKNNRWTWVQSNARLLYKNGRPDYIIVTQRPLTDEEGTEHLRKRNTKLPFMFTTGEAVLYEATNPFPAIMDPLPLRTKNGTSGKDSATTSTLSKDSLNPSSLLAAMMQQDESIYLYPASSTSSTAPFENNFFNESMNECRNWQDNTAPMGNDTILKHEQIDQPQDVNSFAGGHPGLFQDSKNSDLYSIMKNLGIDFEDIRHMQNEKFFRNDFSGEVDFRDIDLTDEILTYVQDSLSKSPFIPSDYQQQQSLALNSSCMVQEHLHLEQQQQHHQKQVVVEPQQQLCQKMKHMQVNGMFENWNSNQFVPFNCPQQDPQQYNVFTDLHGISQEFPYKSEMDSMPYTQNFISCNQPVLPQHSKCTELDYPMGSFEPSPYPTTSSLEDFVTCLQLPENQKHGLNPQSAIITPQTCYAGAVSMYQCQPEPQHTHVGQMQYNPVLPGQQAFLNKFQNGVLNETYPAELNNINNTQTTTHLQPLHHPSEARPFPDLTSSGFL
Sequence of Estrogen receptor (Homo sapiens) (P03372 whole entry, looked up): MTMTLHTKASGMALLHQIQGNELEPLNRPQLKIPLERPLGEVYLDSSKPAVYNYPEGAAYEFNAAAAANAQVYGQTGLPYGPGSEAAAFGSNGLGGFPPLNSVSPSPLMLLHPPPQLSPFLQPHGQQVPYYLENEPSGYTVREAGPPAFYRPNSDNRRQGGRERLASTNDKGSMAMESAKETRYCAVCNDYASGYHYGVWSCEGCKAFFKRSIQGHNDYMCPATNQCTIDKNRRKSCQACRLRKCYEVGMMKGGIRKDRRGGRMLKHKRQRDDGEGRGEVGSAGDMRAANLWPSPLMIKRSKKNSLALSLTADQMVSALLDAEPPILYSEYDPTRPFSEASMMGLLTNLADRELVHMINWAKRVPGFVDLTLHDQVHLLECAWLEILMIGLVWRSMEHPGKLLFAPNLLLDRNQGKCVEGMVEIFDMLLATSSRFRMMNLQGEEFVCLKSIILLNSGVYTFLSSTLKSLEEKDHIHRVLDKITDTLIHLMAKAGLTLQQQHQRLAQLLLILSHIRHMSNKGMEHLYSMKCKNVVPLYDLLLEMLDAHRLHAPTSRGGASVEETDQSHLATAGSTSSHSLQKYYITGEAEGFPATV

Consider `C=C(C)C(=O)OCCC[Si](OC)(OC)OC`, for which the Potency entry in [1], in [3], in assay [4], in assay [5], in assay [6] and in assay [7] was “inactive” throughout. Further, the Potency result (in assay [8]; with Aromatase (Homo sapiens); in assay [9]; in assay [10]; in assay [12]; in [13]) was “inactive” throughout. Further, the Potency result in assay [14], in assay [15] and in [16] was “inactive” in each case. The compound was classed as inactive in [2], in assay [11] and in assay [17].

As to `CCCCCCCCCCC=CC1CC(=O)OC1=O` (centres undefined), the Potency entry in assay [18], in assay [4], in assay [8], in assay [19], in assay [13] and in [15] was “inactive” throughout. Moreover, the Potency entry in assay [16] was “inactive”. For the same compound, the outcome in [2] was inactive.

For `CCCCC(CC)C(=O)OCCOCCOCCOC(=O)C(CC)CCCC` (centres undefined), the Potency entry in assay [1], in [3], in assay [4], in assay [5], in assay [6] and in assay [7] was “inactive” each time. Besides, the Potency result (in assay [8]; with Aromatase (Homo sapiens); in assay [9]; in [19]; in assay [12]; in [13]) was “inactive” each time. Moreover, the Potency result in assay [14], in assay [15] and in [16] was “inactive” throughout. Further, the call in assay [2] and in assay [11] was inactive.

Consider `CC(C)(C)C1CCC(O)CC1` (centres undefined), for which the Potency result in assay [1], in assay [3], in assay [4], in assay [5], in assay [6] and in [7] was “inactive” each time. Further, the Potency entry (in [8]; with Aromatase (Homo sapiens); in [9]; in assay [19]; in assay [12]; in assay [13]) was “inactive” in each case. Besides, the Potency result in assay [14], in assay [15] and in assay [16] was “inactive” each time. The result in assay [2], in [11] and in assay [17] was inactive.

As for `O=c1c(-c2ccc(O)cc2)coc2cc(O)ccc12`, the Potency result (in [3]; in assay [8]; in the assay with Aromatase (Homo sapiens); in [9]; in assay [13]; in assay [16]) was “inactive” in each case. In addition, the result in [11] was inactive.

Take `CC(C)(C)C(=O)C1C(=O)c2ccccc2C1=O`: the Potency is 67.9 µM (active) in assay [18]; 54.4 µM [inconclusive] (active) and 54.9 µM [inconclusive] (active) in assay [3]. In addition, the compound was classed as inactive in assay [2] and in assay [17]. Further, the Potency result (in [4]; in assay [5]; in the assay with Aromatase (Homo sapiens); in assay [13]; in [15]; in [16]) was “inactive” each time.

With `NCc1cccc(CN)c1`, the Potency result in [1], in assay [3], in assay [4], in assay [5], in [6] and in [7] was “inactive” throughout. In addition, the Potency entry (in [8]; with Aromatase (Homo sapiens); in assay [9]; in [10]; in assay [12]; in assay [13]) was “inactive” in each case. Further, the Potency result in [14], in assay [15] and in assay [16] was “inactive” each time. For the same compound, the compound was called inactive in assay [2], in [11] and in assay [17].

As for `CC1CC(OC(=O)c2ccccc2O)CC(C)(C)C1` (centres undefined), the result in [2] and in [11] was inactive. Also, the Potency entry (in assay [4]; in assay [8]; with Aromatase (Homo sapiens); in assay [9]; in [10]; in assay [13]) was “inactive” each time. Besides, the Potency result in assay [14] and in assay [15] was “inactive” throughout.

In the case of `Oc1ccc(OCc2ccccc2)cc1`, the Potency in assay [18] is 9.02 µM (active); in assay [5] it was 11.4 µM [activator] (active) and 53.8 µM [inconclusive] (active); in assay [6] it was 8.04 µM (active) and 9.48 µM (active); in assay [14], 21.2 µM (active) and inactive. Moreover, the Potency entry (in assay [3]; in assay [4]; in assay [8]; with Aromatase (Homo sapiens); in assay [9]; in assay [10]) was “inactive” throughout. Further, the Potency result in assay [13], in assay [15] and in [16] was “inactive” each time.

For the origin of these results see PubChem BioAssay (Tox21).
